Inconclusive results are not listed. The source made the active and inactive calls. The calls were made as follows, unless noted: active = hit-call score of the fitted dose curve at least 0.9, where 1 is the maximum; inconclusive = response in the unintended direction; inactive = score below 0.9.

Sequence of PGR (gene 5241) (P06401 whole entry, looked up): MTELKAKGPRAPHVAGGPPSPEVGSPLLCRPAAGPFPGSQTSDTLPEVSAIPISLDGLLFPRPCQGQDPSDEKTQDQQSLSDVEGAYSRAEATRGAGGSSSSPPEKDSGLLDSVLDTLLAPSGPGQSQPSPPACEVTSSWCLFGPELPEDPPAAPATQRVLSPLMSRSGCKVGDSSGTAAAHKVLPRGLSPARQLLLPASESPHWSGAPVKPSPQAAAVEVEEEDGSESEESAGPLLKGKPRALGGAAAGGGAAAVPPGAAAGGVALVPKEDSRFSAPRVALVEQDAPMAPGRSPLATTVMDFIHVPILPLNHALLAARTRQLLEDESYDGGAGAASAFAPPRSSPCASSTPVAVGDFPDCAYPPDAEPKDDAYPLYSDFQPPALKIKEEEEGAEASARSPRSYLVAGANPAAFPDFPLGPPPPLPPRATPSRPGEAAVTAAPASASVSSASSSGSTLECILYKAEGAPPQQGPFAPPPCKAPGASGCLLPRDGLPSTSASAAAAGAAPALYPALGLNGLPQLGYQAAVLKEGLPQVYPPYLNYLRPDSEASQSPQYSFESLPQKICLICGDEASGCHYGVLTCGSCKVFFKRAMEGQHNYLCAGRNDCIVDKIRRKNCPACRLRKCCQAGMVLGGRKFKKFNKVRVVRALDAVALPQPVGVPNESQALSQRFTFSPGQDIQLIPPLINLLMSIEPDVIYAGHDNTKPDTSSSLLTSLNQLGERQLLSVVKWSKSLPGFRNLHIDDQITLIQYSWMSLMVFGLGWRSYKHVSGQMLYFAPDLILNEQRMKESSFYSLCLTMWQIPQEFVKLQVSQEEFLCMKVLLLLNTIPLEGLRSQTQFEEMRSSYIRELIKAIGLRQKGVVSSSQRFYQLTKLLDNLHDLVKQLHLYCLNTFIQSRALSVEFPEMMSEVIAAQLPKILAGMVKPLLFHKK

The first assay deals with PGR (gene 5241) (UniProt P06401). Briefly: TOX21_PR_BLA_Followup_Antagonist_ratio: Tox21 HEK293 Progesterone Receptor (PR) Antagonism Beta-lactamase Follow-Up Assay, Ratio (AID 2283934).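 Also: PR-UAS-bla HEK293T cells stimulated with 1 nM R5020 agonist for 16 hr.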 In short, it runs like this:
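Antagonist mode used 1 nM R5020 (final) as agonist on a beta-lactamase reporter line in HEK293T cells. Activity was taken from the substrate cleavage ratio after 16 hr exposure.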
As for `C[C@@H]1C[C@H]2[C@@H]3CCC4=CC(=O)C=C[C@]4(C)[C@@]3(F)[C@@H](O)C[C@]2(C)[C@@]1(O)C(=O)COP(=O)(O)O`, the outcome was inactive.

In the case of `c1ccc2cc3c(ccc4ccccc43)cc2c1`, the AC50 is 21.8 µM (active).

On to `CC[C@H](c1ccc(O)cc1)[C@@H](CC)c1ccc(O)cc1`, for which the half-maximal activity concentration (AC50) is 9.17 µM (active).

System in another assay: not listed separately
Briefly: TOX21_PR_BLA_Followup_Agonist_viability: Viability Assessment in the Tox21 HEK293 Progesterone Receptor (PR) Agonism Beta-lactamase Follow-Up Assay (AID 2283935).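 Also: cells exposed to compound for 16 hr at 37 °C; signal loss means lower viability so actives are cytotoxic.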 The essentials: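 Multiplexed viability counter-screen: ATP-coupled luciferase signal measured after 30 min at room temperature, following 16 hr compound treatment of PR-UAS-bla HEK293T cells grown in charcoal-stripped serum.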
For `C[C@@H]1C[C@H]2[C@@H]3CCC4=CC(=O)C=C[C@]4(C)[C@@]3(F)[C@@H](O)C[C@]2(C)[C@@]1(O)C(=O)COP(=O)(O)O`, the outcome was inactive.

For `c1ccc2cc3c(ccc4ccccc43)cc2c1`, the compound was classed as inactive.

For the compound `CC[C@H](c1ccc(O)cc1)[C@@H](CC)c1ccc(O)cc1`, the result was inactive.

System in another assay: not listed separately
Briefly: TOX21_PR_BLA_Followup_Antagonist_viability: Viability Assessment in the Tox21 HEK293 Progesterone Receptor (PR) Antagonism Beta-lactamase Follow-Up Assay (AID 2283936).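 Also: hits lower the luminescence signal meaning cytotoxicity.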 In short, it runs like this:
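PR-UAS-bla HEK293T cells (3,000/well, 2% charcoal-stripped FBS) given compound plus R5020 agonist, 16 h at 37C. CellTiter-Glo added after bla read, 30 min at room temperature; luminescence loss indicates cytotoxicity.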
For `C[C@@H]1C[C@H]2[C@@H]3CCC4=CC(=O)C=C[C@]4(C)[C@@]3(F)[C@@H](O)C[C@]2(C)[C@@]1(O)C(=O)COP(=O)(O)O`, the call was inactive.

Consider `c1ccc2cc3c(ccc4ccccc43)cc2c1`, for which the outcome was inactive.

With `CC[C@H](c1ccc(O)cc1)[C@@H](CC)c1ccc(O)cc1`, the call was inactive.

System in a further assay: not listed separately
Briefly: CCTE_Harrill_HTTr_Viability_DMEM_6hr: (Pilot) CCTE's 6-hour Cell Viability Assessment for the High-Throughput Transcriptomics (HTTr) Platform, in MCF-7 cells cultured in DMEM + 10% fetal bovine serum, Harrill Lab (AID 2283973; active = hit-call score of the fitted dose curve at least 0.9, where 1 is the maximum; inactive = score below 0.9). The source says:
(§1) This is a cell-based assay that evaluates cell viability using high content imaging to evaluate membrane integrity using propidium iodide dye exclusion in a 384 well format.One of seven assay components measured from the CCTE_Harrill_HTTr_Viability assay. This was part of a pilot experiment. This is a cell-based assay that evaluates cell viability in MCF-7 cells cultured in DMEM + 10% fetal bovine serum. High content imaging is used to evaluate membrane integrity using propidium iodide dye exclusion. Measurements are taken at 6 hours after chemical dosing in 384-well format.The assay component endpoint CCTE_Harrill_HTTr_Viability_DMEM_6hr was analyzed with bidirectional fitting relation to DMSO as the negative control and baseline of activity. Using a type of viability reporter to understand changes in cytotoxicity, gain-of-signal activity can be used to evaluate membrane integrity using propidium iodide dye exclusion. To generalize the intended target to other relatable targets, this assay endpoint is annotated to cell cycle, where the subfamily is cytotoxicity.
Chemicals were tested in MCF7 cells in an eight point dilution series with a six hour exposure duration.
With `Cc1oc(-c2ccccc2)nc1CCOc1ccc(C[C@H](Nc2ccccc2C(=O)c2ccccc2)C(=O)O)cc1`, the outcome was inactive.

For the compound `CCC(=C(c1ccc(O)cc1)c1ccc(OCCN(C)C)cc1)c1ccccc1`, the half-maximal activity concentration (AC50) was 79 µM (active).

As to `O=C(O)Cc1cc(I)c(Oc2cc(I)c(O)c(I)c2)c(I)c1`, the outcome was inactive.

System in the next assay: not listed separately
Briefly: CCTE_Harrill_HTTr_Viability_DMEM_12hr: (Pilot) CCTE's 12-hour Cell Viability Assessment for the High-Throughput Transcriptomics (HTTr) Platform, in MCF-7 cells cultured in DMEM + 10% fetal bovine serum, Harrill Lab (AID 2283974; active = hit-call score of the fitted dose curve at least 0.9, where 1 is the maximum; inactive = score below 0.9).
Source text: as §1, with “12” for “6”, “CCTE_Harrill_HTTr_Viability_DMEM_12hr” for “CCTE_Harrill_HTTr_Viability_DMEM_6hr”
Chemicals were tested in MCF7 cells in an eight point dilution series with a twelve hour exposure duration.
Consider `Cc1oc(-c2ccccc2)nc1CCOc1ccc(C[C@H](Nc2ccccc2C(=O)c2ccccc2)C(=O)O)cc1`, for which the result was inactive.

With `CCC(=C(c1ccc(O)cc1)c1ccc(OCCN(C)C)cc1)c1ccccc1`, the AC50 is 63.6 µM (active).

As to `O=C(O)Cc1cc(I)c(Oc2cc(I)c(O)c(I)c2)c(I)c1`, the outcome was inactive.

System in the next assay: not listed separately
The experiment in a line: CCTE_Harrill_HTTr_Viability_DMEM_24hr: (Pilot) CCTE's 24-hour Cell Viability Assessment for the High-Throughput Transcriptomics (HTTr) Platform, in MCF-7 cells cultured in DMEM + 10% fetal bovine serum, Harrill Lab (AID 2283975; active = hit-call score of the fitted dose curve at least 0.9, where 1 is the maximum; inactive = score below 0.9).
Source text: as §1, with “24” for “6”, “CCTE_Harrill_HTTr_Viability_DMEM_24hr” for “CCTE_Harrill_HTTr_Viability_DMEM_6hr”
Chemicals were tested in MCF7 cells in an eight point dilution series with a twenty-four hour exposure duration.
On to `Cc1oc(-c2ccccc2)nc1CCOc1ccc(C[C@H](Nc2ccccc2C(=O)c2ccccc2)C(=O)O)cc1`, for which the outcome was inactive.

As to `CCC(=C(c1ccc(O)cc1)c1ccc(OCCN(C)C)cc1)c1ccccc1`, the AC50 was 69.4 µM (active).

With `O=C(O)Cc1cc(I)c(Oc2cc(I)c(O)c(I)c2)c(I)c1`, the outcome was inactive.
